Assay results reported in PubChem BioAssay (Tox21).
Records with an inconclusive call do not appear. Activity calls are given as the source filed them. Unless noted, calls come from the whole dose curve; as a rule, active = well fitted curve in the direction sought with a large enough effect in the repeat runs; inconclusive = weak or mixed curves; inactive = no such curve, though single readings can be large; an effect the other way counts as inactive or inconclusive.

Legend:
[1] = qHTS assay to identify small molecule antagonists of the vitamin D receptor (VDR) signaling pathway - cell viability counter screen (AID 743225); note: nearly all actives have a fitted effect of over 50% in size
How it was run: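 In this counter screen, VDR-bla HEK 293T cells receive test compound plus 3 nM final calcitriol for 16 h at 37C. Room-temperature steps of 2 h with the beta-lactamase substrate, then 30 min with CellTiter-Glo, precede the luminescence read.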

[2] = qHTS assay to identify small molecule agonists of the NFkB signaling pathway (AID 1159509; active = well fitted curve in the direction sought with a large enough effect in the signal ratio in the repeat runs, not every such curve was filed as active; the % refers to the signal ratio; note: series mostly up to about 61 µM)
How it was run: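 After overnight attachment, reporter cells received test compounds, DMSO or positive controls and were incubated 5 hr at 37 C. FRET substrate was then added for 1.5 hr at room temperature before dual-emission fluorescence reading.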

[3] = qHTS assay to identify small molecule agonists of the NFkB signaling pathway - cell viability counter screen (AID 1159515; calls by dose curve; note: series mostly up to about 61 µM; nearly all actives have a fitted effect of over 55% in size)
How it was run: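 Using the same wells as the NFkB reporter read, ME-180 NFkB-bla cells given compounds for 5 hr were assessed for viability via CellTiter-Glo, with luminescence taken after a 30 min room-temperature incubation.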

[4] = qHTS assay to identify small molecule agonists of the endoplasmic reticulum stress response signaling pathway (AID 1159516; active = well fitted activation curve with a large enough effect in the signal ratio in the repeat runs, not every such curve was filed as active; the % refers to the signal ratio)
How it was run: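 An ESRE-bla HeLa cell assay: compounds were pin-transferred from DMSO onto overnight-plated cells and left 5 hr at 37 C. Substrate was then loaded for 2 hr at room temperature before reading fluorescence at 460 nm and 530 nm.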

[5] = qHTS assay to identify small molecule agonists of the endoplasmic reticulum stress response signaling pathway - cell viability counter screen (AID 1159517; calls by dose curve;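 note: HeLa cells carrying an ER stress response element beta-lactamase reporter; series mostly up to about 61 µM; nearly all actives have a fitted effect of over 50% in size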)
How it was run: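 Counter-screen wells were identical to the reporter wells. Cells were plated at 1,500 per well and dosed for 5 hr, then read for luminescence 30 min after CellTiter-Glo addition.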

[6] = qHTS assay to identify small molecule antagonists of the retinoid-related orphan receptor gamma (ROR-gamma) signaling pathway - cell viability counter screen (AID 1159520); note: nearly all actives have a fitted effect of over 50% in size
How it was run: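 Tet-on ROR gamma CHO cells were given compounds for 2 hr, then doxycycline hyclate at 1 uM final, and incubated 16 hr at 37 C. Viability was measured as ATP content by CellTiter-Glo luminescence.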

[7] = target: Nuclear receptor ROR-gamma (Homo sapiens) (UniProt P51449); test: qHTS assay to identify small molecule antagonists of the retinoid-related orphan receptor gamma (ROR-gamma) signaling pathway (AID 1159521;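 note: CHO cells with doxycycline inducible ROR-gamma driving an RORE luciferase reporter; top concentration of the series differs between compounds; nearly all actives have a fitted effect of over 50% in size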)
How it was run: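 Screening format: cell-based luciferase reporter in CHO cells with doxycycline-inducible RORγ. Compound pre-exposure lasts 2 h, doxycycline is 1 uM final, induction runs 16 h at 37 C, and ONE-Glo luminescence is read.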

[8] = qHTS assay to identify small molecule agonists of the AP-1 signaling pathway (AID 1159526; calls by dose curve)
[9] = qHTS assay to identify small molecule agonists of the RXR signaling pathway - cell viability counter screen (AID 1159529)
How it was run: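 Viability read-out for the RXR-alpha agonist qHTS: luminescent CellTiter-Glo signal after 30 min at RT. HEK 293T bla reporter cells, 2% charcoal-stripped FBS, 16 hr compound incubation; tetraoctyl ammonium bromide as cytotoxic control.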

[10] = qHTS assay to identify small molecule antagonists of the retinoid acid receptor (RAR) signaling pathway - cell viability counter screen (AID 1159551); note: nearly all actives have a fitted effect of over 35% in size
How it was run: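 Retinol-stimulated (1 uM final) C3RL4 cells, compound 6 h, 37 C; readout CellTiter-Glo luminescence (ATP) after 30 min RT incubation.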

[11] = qHTS assay to identify small molecule antagonists of the retinoic acid receptor (RAR) signaling pathway (AID 1159552; note: nearly all actives have a fitted effect of over 50% in size)
How it was run: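 Using a RARE-driven luciferase construct in C3RL4 cells, retinol at 1 uM final provided the agonist stimulus while compounds were co-applied. After 6 hours at 37 C, luminescence was recorded to flag inhibitors of retinol signaling.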

[12] = qHTS assay to identify small molecule agonists of the retinoic acid receptor (RAR) signaling pathway (AID 1159553)
How it was run: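 Reporter readout comes from luciferase under RARE control in C3RL4 cells; compound exposure lasts 6 hr at 37 C in 5% CO2, and luminescence is recorded following a 30 min room-temperature incubation with reagent.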

[13] = qHTS assay to identify small molecule agonists of the AP-1 signaling pathway - cell viability counter screen (AID 1159525; calls by dose curve; note: nearly all actives have a fitted effect of over 55% in size)
How it was run: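 AP-1-bla ME-180 cells in Opti-MEM with 0.5% dialyzed FBS, compound exposure 5 h at 37 C in 15-point titration. Viability read in the same wells as ATP content by CellTiter-Glo luminescence, normalised to tetra-n-octylammonium bromide and DMSO controls.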

[14] = target: Retinoic acid receptor RXR-alpha (Homo sapiens) (UniProt P19793); test: qHTS assay to identify small molecule agonists of the RXR signaling pathway (AID 1159527; calls by dose curve; note: nearly all actives have a fitted effect of over 35% in size)
Sequence of Retinoic acid receptor RXR-alpha (Homo sapiens) (P19793 whole entry, looked up): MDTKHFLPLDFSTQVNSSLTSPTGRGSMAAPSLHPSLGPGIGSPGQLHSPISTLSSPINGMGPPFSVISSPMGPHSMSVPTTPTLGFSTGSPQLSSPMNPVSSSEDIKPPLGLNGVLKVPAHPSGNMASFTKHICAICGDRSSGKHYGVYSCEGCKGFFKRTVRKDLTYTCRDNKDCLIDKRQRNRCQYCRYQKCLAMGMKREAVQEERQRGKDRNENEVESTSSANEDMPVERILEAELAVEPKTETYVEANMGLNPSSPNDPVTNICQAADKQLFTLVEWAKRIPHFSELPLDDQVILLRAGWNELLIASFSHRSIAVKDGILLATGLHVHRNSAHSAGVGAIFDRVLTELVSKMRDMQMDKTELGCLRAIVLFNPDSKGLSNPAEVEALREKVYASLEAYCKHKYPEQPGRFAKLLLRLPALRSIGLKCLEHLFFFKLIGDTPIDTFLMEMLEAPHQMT
How it was run: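 Fluorescence ratio readout (460 vs 530 nm) from GeneBLAzer RXR-alpha HEK 293T cells after 16 hr compound treatment; cells seeded 5 hr beforehand in low-serum, charcoal-stripped medium.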

[15] = qHTS assay to identify small molecule antagonists of the estrogen related receptor (ERR) signaling pathway - cell viability counter screen (AID 1224818);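 note: series mostly up to about 46 µM; viability measured after 17.5 h of compound exposure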
How it was run: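 After a 6 h pre-incubation, ERR cells were dosed by pin tool with compounds, positive/negative controls or DMSO alone. Following 17.5 h at 37 C and 30 min with CellTiter-Fluor, fluorescence was recorded.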

[16] = qHTS assay to identify small molecule agonists of the estrogen related receptor (ERR) signaling pathway (AID 1224820)
How it was run: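 Quantitative HTS of the LOPAC library used NTP ERR reporter cells treated 18 h at 37 C. Signal is luminescence after One-Glo addition and a 30 min room-temperature incubation.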

[17] = qHTS assay to identify small molecule antagonists of the estrogen related receptor signaling pathway with the pleiotropic PPARgamma coactivator (PGC) cell viability counter screen (AID 1224822;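 note: series mostly up to about 46 µM; viability read after 17.5 h compound exposure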)
How it was run: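 PGC/ERR cells were plated at 2,000 per well and allowed 6 h to settle before compound addition. Following 17.5 h at 37 C, CellTiter-Fluor reagent was added and fluorescence was read 30 min later.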

[18] = qHTS assay to identify small molecule agonists of the estrogen related receptor signaling pathway with the pleiotropic PPARgamma coactivator (PGC) (AID 1224823)
How it was run: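 Cell-based luciferase assay in the NTP-supplied PGC/ERR line, 2,000 cells/well; 18 h compound exposure at 37 C, luminescence after One-Glo.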

Measured: Potency

O=c1ccc2ccccc2o1
inactive: [1] | [2] | [3] | [4] | [5] | [6] | [7] | [8] | [9] | [10] | [11] | [12]

NC(N)=O
inactive: [1] | [2] | [3] | [4] | [5] | [6] | [7] | [13] | [8] | [9] | [10]

O=C(O)CCC(=O)O
inactive: [1] | [2] | [3] | [4] | [5] | [6] | [7] | [8] | [14] | [9] | [10] | [11] | [12]

CCCCC1C(=O)N(c2ccccc2)N(c2ccccc2)C1=O
inactive: [1] | [2] | [3] | [4] | [5] | [6] | [7] | [8] | [9] | [10] | [11] | [12] | [15] | [16] | [17] | [18]

CC(O)CN(CCN(CC(C)O)CC(C)O)CC(C)O (centres undefined)
inactive: [1] | [2] | [3] | [4] | [5] | [6] | [7] | [8] | [9] | [10] | [11] | [12]
